Reference: PubChem BioAssay (NCATS)
Records with an inconclusive call do not appear. Active and inactive are the calls of the source. Calls follow the shape of the dose curve; as a rule, active = well fitted inhibition curve with a large enough effect; inconclusive = small, poorly fitted or top-dose-only effect; inactive = flat fitted curve, though single readings scatter.

Each molecule was assayed against Calcium and integrin-binding protein 1 (Homo sapiens) (UniProt Q99828) (assay: Primary qHTS for Identification of Calcium Integrin Binding Protein 1 (CIB1) Competitor (AID 1508620;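 also: GST tagged CIB1 binding a fluorescein labelled alphaIIb integrin peptide tracer; top concentration of the series differs between compounds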)). Conditions: CIB1-GST / FITC-alphaIIb peptide fluorescence polarization; series mostly up to 114 µM; activity change, negative = inhibition: at the top concentration.
How it was run: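 Fluorescence polarization competition: CIB1-GST (1 uM final) preincubated with compound 15 min at room temperature, then FITC-labeled alphaIIb peptide (100 nM final) added for another 15 min. Polarization read at Ex 480/Em 540.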
% is scaled to controls: 0 for no effect and ±100 for the full control effect.

Chain of Calcium and integrin-binding protein 1 (Homo sapiens) (Q99828 whole entry, looked up): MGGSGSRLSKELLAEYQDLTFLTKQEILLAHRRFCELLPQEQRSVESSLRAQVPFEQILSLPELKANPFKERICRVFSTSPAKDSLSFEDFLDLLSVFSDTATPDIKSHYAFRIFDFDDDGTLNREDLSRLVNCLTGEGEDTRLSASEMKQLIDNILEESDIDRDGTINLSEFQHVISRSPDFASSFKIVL

| Compound | activity change, negative = inhibition | Potency |
| --- | --- | --- |
| C#CCOc1cc(C2=Nn3c(nnc3-c3ccc(OCC(C)=O)cc3)SC2)ccc1OC | -2.47% (inactive) | – |
| N[C@@H](CCC(=O)O)C(=O)Nc1ccc(Cl)cc1C(=O)c1ccc[nH]1 | 5.16% (inactive) | – |
| COc1ccc([S+](=O)([O-])N2CCCN([S+](=O)([O-])c3ccc(OC)c(NC(C)=O)c3)CC2)cc1NC(C)=O | -0.0408% (inactive) | – |
| CC(C)(C)OC(=O)N1CCN(c2cnc(NCc3ccc(-c4ccc(C#N)cc4)o3)nc2)CC1 | -14% (inactive) | – |
| O=c1c2ccccc2nc2sc(NCc3ccccc3)nn12 | 10.8% (inactive) | – |
| COc1ccc(NC(=O)c2cccnc2C)cc1S(=O)(=O)Nc1ccc(Br)cc1 | -1.18% (inactive) | – |
| COc1cccc(C2c3c(ncn(-c4ccccc4)c3=N)Oc3ccc4ccccc4c32)c1 (configuration not stated) | – | inactive |
| Cc1cc(NC(=O)Nc2cccc(-c3ccncc3)n2)ccc1Cl | – | inactive |
| Cc1cc(N2C(=O)c3ccccc3C2=O)no1 | -7.01% (inactive) | – |
| Cc1ccc(OCCn2c(CCNC(=O)C3CCOCC3)nc3ccccc32)cc1 | 7.79% (inactive) | – |
| COc1ccc(C2Nc3ccccc3C(=O)N2Cc2ccco2)cc1COc1c(C)cccc1C (configuration not stated) | 0.799% (inactive) | – |
| C(#Cc1cccs1)c1cccnc1 | -1.79% (inactive) | – |
| CCOC(=O)c1[nH]c2c(c1C)C(=O)CC(c1ccco1)C2 (configuration not stated) | – | inactive |
| O=c1c2ccccc2nc2sc(NCc3ccc(Oc4ccccc4)cc3)nn12 | 8.44% (inactive) | – |
| Cc1cnc(-c2ccccc2C(C)C)nc1NCc1ccc(C(N)=O)cc1 | 2.75% (inactive) | – |
| CN(C(=O)Nc1ccc2ccccc2c1)c1nnc(-c2ccncc2)s1 | 3.63% (inactive) | – |
| Cc1ccc(OCCn2c(CCNC(=O)c3cccc4cc[nH]c34)nc3ccccc32)cc1 | 5.56% (inactive) | – |
